# Compound activity from PubChem BioAssay.
# HCV inh = qHTS Assay for Inhibitors of Hepatitis C Virus (HCV). Huh7.5.1 HCVcc-Cre infection, luciferase reporter, 44 h. Potency, µM (top dose mostly 41.8 µM), for the others: at the top dose activity change, negative = inhibition, most hits filed as inhibitors. 340,000 tested, 3.4% active. AID 651820, 2012
#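 Cells (1,000/well) were plated 4 h before compound, then infected with HCVcc-Cre virus (~0.5 moi). After 44 h further culture, infection was read as luciferase luminescence following a 15 min substrate incubation at room temperature.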
# RE007 growth inh = qHTS Assay for Inhibitors of the HIV-1 protein Vpr; S. pombe RE007 Vpr strain, BacTiter-Glo ATP luminescence, 24 h; Potency, µM (highest dose often 92.2 µM), without a hit: top-dose activity change, negative = less growth, actives largely listed as inhibitors; 360,000 tested, 0.21% active; AID 651644, 2012; active means well fitted falling curve with a large enough effect; inconclusive means small, poorly fitted or top-dose-only effect; inactive means no such curve, though single readings can be large or run the other way; further: nearly all actives have a fitted effect of over 50% in size
#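 Fission yeast strain RE007, carrying one chromosomally integrated HIV-1 vpr copy, was seeded at OD 0.01 in PMG+AL medium with 23 nL pinned compound. After 24 h at 30 °C and 99% humidity, viability was read by BacTiter-Glo luminescence.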
# Marburg entry inh = qHTS for inhibitors of binding or entry into cells for Marburg Virus. Marburg virus pseudotyped entry inhibition, cell reporter. Potency, µM (titrated, usually from 37.8 µM), for inactives: at the highest dose activity change, negative = inhibition, usual class: inhibitors. 300,000 tested, 1.8% active; calls by dose curve; tested in HEK293 cells
# LASV entry inh = qHTS for Inhibitors of binding or entry into cells for Lassa Virus | AID 540256, 2011 | 300,000 tested, 1.2% active | Lassa virus pseudotype entry inhibition, cell reporter | Potency, µM (series often up to 37.9 µM), for the others: at the highest dose activity change, negative = inhibition, usual class: inhibitors; calls by dose curve; tested in HEK293 cells; further: nearly all actives have a fitted effect of over 50% in size
# FMDV antiviral = High Throughput Screening for Foot and Mouth Disease Virus Antivirals; FMDV antiviral cell-based qHTS; Potency, µM (titrated, usually from 57.9 µM), for the others: at the top dose activity change, negative = inhibition, most hits filed as inhibitors; 410,000 tested, 1.2% active; calls by dose curve; tested in HEK293T cells; further: read-out not given here; nearly all actives have a fitted effect of over 45% in size
# Sm TGR inh = qHTS Assay for the Inhibitors of Schistosoma Mansoni Peroxiredoxins. Schistosoma mansoni thioredoxin glutathione reductase (TGR), Q962Y6. Potency, µM (top dose mostly 114 µM), without a hit: top-dose activity change, negative = inhibition, hits mostly inhibitors. 360,000 tested, 3% active. purified TGR, DTNB reduction, TNB absorbance 405 nm; further: nearly all actives have a fitted effect of over 60% in size
#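 TGR 20 nM + NADPH 100 uM (dispensed conc.), cpd preinc 15 min RT; start with NADPH (500 uM addition) then DTNB (15 mM addition). Kinetic TNB absorbance, 405 nm filter. Four-parameter Hill fit across titration.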
# * marks the source's active call; other numbers are inactive results; ? = inconclusive; . = not tested or not shown; [ ] = remark or other dose. This is a sample that favours compounds with a hit; in the whole collection about 7.2% have one here. Unless noted, the call rests on the fitted dose curve; in most records, active means well fitted curve in the direction sought with a large enough effect; inconclusive means small, poorly fitted or top-dose-only effect, or another doubt; inactive means no such curve, though single readings can be large; an effect the other way counts as inactive or inconclusive. On the % scale 0 is the no-effect control and ±100 the full control effect; potency means the concentration at half of the fitted maximal effect.
SMILES,HCV inh,RE007 growth inh,Marburg entry inh,LASV entry inh,FMDV antiviral,Sm TGR inh
COCCCn1c(SCC(=O)Nc2ccc(NC(=O)c3ccco3)c(OC)c2)nc2ccccc2c1=O,?,14%,8%[46.1 µM],0%,-30%,40µM*
Nn1cnnc1SCC(=O)Nc1ccc(C2CCCCC2)cc1,-7%,-18%,9%,0%,.,-2%
COc1ccccc1N(C)S(=O)(=O)c1ccc(Cl)c(C(=O)OCc2c(C)noc2C)c1,0%,-14%,?,11µM*,?,22%
CC(c1ccccc1)N1C(=O)c2cccnc2C1=O (stereo unspecified),18%,4%,5%,-3%,3%,3%
Cc1ccnc(NC(=O)CSc2ccc3c(c2)OCCO3)c1,?,-5%,0%,1%,9%,-12%
CC(C)c1ccccc1OCC(=O)NCC(c1cccs1)N1CCOCC1 (stereo unspecified),?,13%,?,-20%,32µM*,2%
CCN(CC)c1ccc(NC(=O)CN(C)S(=O)(=O)c2cccc3nsnc23)c(C)c1,.,.,?,3%[46.1 µM],-24%,-14%
C=CC[C@]1(C(=O)OC)C=C[C@H](C)[C@@H](c2ccccc2)N1C(=O)C(F)(F)F,.,.,-15%[14.2 µM],.,.,.
CCOc1ccc(-c2nc(Cn3c(=O)cc(C)c4c(C)nn(-c5ccccc5)c43)c(C)o2)cc1,.,.,.,0%[46.1 µM],33%,-6%
C/C(=N\Nc1ccccn1)c1cccs1,10µM*,-1%,-12%[46.1 µM],.,61%,4%
CCN1/C(=C\c2ccc3cc(C)ccc3[n+]2CC)Sc2cc(C)c(C)cc21,2.8µM*,?,?,.,?,-27%
CCOC(=O)C1CCN(Cc2ccc(O)c3ncccc23)CC1,10µM*,-8%,?,-25%,-26%,2.8µM*
COc1ccccc1NS(=O)(=O)c1cc([N+](=O)[O-])ccc1N/N=C/c1c[nH]c2ccccc12,16µM*,-10%,?,-4%,4%,-13%
COc1ccc(CN2CC(=O)N(c3cc(Cl)ccc3OC)C2=S)cc1OC,11µM*,8%,.,.,?,9%
COC(=O)c1ccc(OCC2c3cc(OC)c(OC)cc3CCN2C(=O)c2ccccc2C)cc1 (stereo unspecified),.,.,.,-4%[46.1 µM],?,4%
CCCCCn1ccc(=O)c2c(C(F)(F)F)nccc21,11µM*,7%,?,?,?,1%
O=C(CN1C2=NCCCN2c2ccccc21)c1ccc([N+](=O)[O-])cc1,11µM*,7%,?,-14%,-4%,-9%
Cc1cccc(C(=O)NC2CCN(C(=O)Nc3ccc(F)cc3)CC2)c1,24%,5%,-12%[46.1 µM],11%[46.1 µM],-4%,40µM*
C[C@H](NC(=O)COc1ccccc1)C(=O)OCC(=O)c1cc2ccccc2o1,12%,-11%,0%[46.1 µM],6%[46.1 µM],18%,.
Cc1noc(C)c1COC(=O)c1ccc(F)c(S(=O)(=O)N2CCOCC2)c1,3%,1%,.,.,-34%,1%
CCN(CC)S(=O)(=O)c1cccc(NC(=O)c2cc3ccccc3o2)c1,10µM*,6%,9%,?,?,8%
Cc1c(Cl)cccc1NC(=O)C(=O)NCC(c1cccnc1)N1CCN(c2ccccc2)CC1 (stereo unspecified),.,.,.,-13%[46.1 µM],-29%,-5%
CC(C)CN(CCCNC(=O)CN1N=C(c2ccccc2)CCC1=O)CC(C)C,.,.,.,15%[46.1 µM],-25%,6%
COc1ccc(C2NC(=O)NC(O)(C(F)(F)F)C2C(=O)c2ccccc2)cc1OC (stereo unspecified),6%,0%,13%,22%,.,35µM*
CCOc1ccc(CCNC(=O)CSc2nnnn2-c2ccccc2Cl)cc1OCC,.,.,8%[46.1 µM],4%[46.1 µM],-25%,-1%
SMILES,HCV inh,RE007 growth inh,Marburg entry inh,LASV entry inh,FMDV antiviral,Sm TGR inh
Brc1ccc(C2Nc3cccc4cccc(c34)N2)cc1,-1%,1%,0%[46.1 µM],-9%[46.1 µM],-2%,.
Oc1cc(-c2cccs2)cc2c1OCCN(Cc1cn[nH]c1-c1ccc(Cl)cc1)C2,.,.,.,.,1%,.
Cc1ccc(Oc2ccc(C(=O)NCc3ccncc3)cc2)cc1,3.2µM*,24%,?,8.9µM*,?,1%
CCn1c(NC(=O)c2ccccc2)nc2ccccc21,7%,-6%,?,-1%,22%,1%
COc1cccc(-c2nc(NCc3cccnc3)c3ccccc3n2)c1O,?,7%,?,-21%[46.1 µM],8%,-16%
O=C1CN(C(=O)c2ccc(S(=O)(=O)N3CCCCC3)cc2)C(c2ccc(F)cc2)c2cc(Cl)ccc2N1 (stereo unspecified),.,.,8.9µM*,?,?,-2%
CCCCOC(=O)CSc1nc(N)c(C#N)c(-c2ccc(OCC)cc2)c1C#N,8%,2%,2%,21%,-3%,-5%
O=c1cc(-c2ccccc2)oc2ccc(O)cc12,?,-9%,.,.,82%,0%
COc1c(CO)cc(CO)cc(CO)c1=O,.,.,.,.,-11%,.
C[C@H](NC(=O)c1ccco1)C(=O)Nc1nc(-c2ccccn2)cs1,-13%,4%,-7%,-12%[46.1 µM],-18%,.
Cc1ccc(S(=O)(=O)/N=C2/C=C(Sc3ncn[nH]3)C(=O)c3ccccc32)c(C)c1,?,.,?,4.1µM*,.,0.63µM*
CCOC(=O)COc1ccccc1C1C(C(=O)OC)=C(C)NC2=C1C(=O)c1ccccc12 (stereo unspecified),.,.,?,-7%[46.1 µM],-18%,0%
Cc1cccc(C)c1NC(=O)CSc1nc(C)c(CC(=O)c2ccc(Br)cc2)c(C)c1C#N,9%,-2%,?,18µM*,0%,0%
CCc1ccc(NC2CC(=O)N(CCc3ccc(OC)c(OC)c3)C2=O)cc1 (stereo unspecified),-8%,-11%,?,-3%,-24%,14µM*
